SMILES strings stand for the structures.

In this assay the target is Proto-oncogene tyrosine-protein kinase receptor Ret (Homo sapiens) (UniProt P07949). The conditions noted are these: at 1 µM.
Chain of Proto-oncogene tyrosine-protein kinase receptor Ret (Homo sapiens) (P07949 whole entry): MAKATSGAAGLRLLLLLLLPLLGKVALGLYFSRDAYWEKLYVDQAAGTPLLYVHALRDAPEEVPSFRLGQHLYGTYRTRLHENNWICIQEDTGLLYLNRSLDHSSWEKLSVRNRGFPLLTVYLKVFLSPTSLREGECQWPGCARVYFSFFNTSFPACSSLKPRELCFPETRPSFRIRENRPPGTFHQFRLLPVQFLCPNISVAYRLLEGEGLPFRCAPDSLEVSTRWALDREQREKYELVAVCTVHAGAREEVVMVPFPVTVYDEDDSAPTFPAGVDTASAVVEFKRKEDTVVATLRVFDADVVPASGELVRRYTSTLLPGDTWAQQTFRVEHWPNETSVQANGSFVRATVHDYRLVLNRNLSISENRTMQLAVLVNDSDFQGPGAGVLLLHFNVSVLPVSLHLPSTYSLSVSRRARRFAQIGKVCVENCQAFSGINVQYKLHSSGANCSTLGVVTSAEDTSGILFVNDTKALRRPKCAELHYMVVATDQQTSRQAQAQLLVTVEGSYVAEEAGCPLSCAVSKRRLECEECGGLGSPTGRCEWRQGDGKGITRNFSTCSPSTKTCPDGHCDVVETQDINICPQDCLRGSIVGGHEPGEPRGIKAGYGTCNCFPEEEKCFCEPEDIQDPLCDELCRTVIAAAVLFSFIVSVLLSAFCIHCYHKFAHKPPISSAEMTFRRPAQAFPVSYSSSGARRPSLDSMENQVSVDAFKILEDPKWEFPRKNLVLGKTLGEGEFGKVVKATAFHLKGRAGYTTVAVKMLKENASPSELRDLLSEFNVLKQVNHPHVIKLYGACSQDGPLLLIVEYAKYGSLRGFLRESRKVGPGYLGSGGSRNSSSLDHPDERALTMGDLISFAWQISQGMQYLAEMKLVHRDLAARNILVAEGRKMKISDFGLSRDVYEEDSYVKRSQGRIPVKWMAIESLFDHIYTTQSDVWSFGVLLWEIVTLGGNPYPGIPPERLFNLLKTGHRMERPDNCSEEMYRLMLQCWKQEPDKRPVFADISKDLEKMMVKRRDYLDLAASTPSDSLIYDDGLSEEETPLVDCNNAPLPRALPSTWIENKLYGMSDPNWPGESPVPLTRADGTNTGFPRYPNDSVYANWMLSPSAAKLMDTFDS
`CCN(CC)CCCCN1c2ccccc2Oc2ccc(Cl)cc21`: the residual activity (commonly the signal under treatment as a percentage of the control signal) turned out to be 108%.

As to `c1ccc(-c2n[nH]c3c2oc2ccccc23)cc1`, the residual activity was 74%.

On to `Cc1nc2cc3nc(-c4cccs4)cnc3cc2n1C`, for which the residual activity was found to be 65%.

As for `Cc1cc(Nc2nc(-c3ccccc3)nc3ccccc23)n[nH]1`, the residual activity came to 2%.

For the molecule `Oc1ccc(Nc2nc(-c3ccc(Cl)cc3)cs2)cc1`, the residual activity stood at 97%.

For the molecule `CC(=O)O/N=C1\C(=C2\C(=O)Nc3cc(Br)ccc32)Nc2ccccc21`, the residual activity amounted to 6%.

For `CCN(CC)C(=O)c1ccc(Nc2nc(OCC3CCCCC3)c3nc[nH]c3n2)cc1`, the residual activity amounted to 3%.

Consider `CO[C@@H]1[C@H](N(C)C(=O)c2ccccc2)C[C@H]2O[C@]1(C)n1c3ccccc3c3c4c(c5c6ccccc6n2c5c31)C(=O)NC4`, for which the residual activity worked out at 8%.

In the case of `Oc1ccc(-c2nc(-c3ccc(F)cc3)c(-c3ccncc3)[nH]2)cc1`, the residual activity amounted to 101%.

`COc1cc2ncnc(N3CCN(C(=O)Nc4ccc(Oc5ccccc5)cc4)CC3)c2cc1OC`: the residual activity worked out at 101%.

Regarding `COc1cc2ncnc(Nc3ccc(NC(=O)c4ccccc4)cc3)c2cc1OC`, the residual activity came to 56%.

Take `O=C1NC(=O)c2cc(Nc3ccc(F)cc3)c(Nc3ccc(F)cc3)cc21`: the residual activity worked out at 91%.

Take `COc1cc2ncc(-c3ccccc3)nc2cc1OC`: the residual activity came to 94%.

As to `COc1cc2ncnc(Nc3ccc(Oc4ccccc4)cc3)c2cc1OC`, the residual activity came to 25%.

As for `NC(=O)c1ccc2[nH]c(-c3ccc(Oc4ccc(Cl)cc4)cc3)nc2c1`, the residual activity was 105%.

In the case of `O=C1Nc2ccc(Br)cc2/C1=C\c1cc2c([nH]1)CCCC2`, the residual activity is 74%.

For `CC(C)n1cnc2c(NCc3ccccc3)nc(NCCCO)nc21`, the residual activity was 96%.

With `c1ccc(-c2n[nH]cc2-c2ccnc3ccccc23)nc1`, the residual activity was determined as 104%.

The record behind these values is ChEMBL document CHEMBL2218924, “A broad activity screen in support of a chemogenomic map for kinase signalling research and drug discovery” (Biochem J, 2013).
